According to PubChem BioAssay (NCATS):
Inconclusive results are not listed. Calls of active or inactive are those of the source. The call rests on the fitted dose curve; in most records, active means well fitted curve in the direction sought with a large enough effect; inconclusive means small, poorly fitted or top-dose-only effect, or another doubt; inactive means no such curve, though single readings can be large; an effect the other way counts as inactive or inconclusive.

What was measured:
[1] = qHTS Assay for Identifying Gametocytocidal Compounds (AID 743244);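 further: actives lower the fluorescent signal which means gametocytes are killed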; conditions: P. falciparum 3D7 stage III-V gametocytes, alamarBlue, 72 h; max response: active compounds read low
Outline: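 P. falciparum 3D7 stage III–V gametocytes (20,000 cells/well) were exposed to compounds for 72 h at 37 °C, 5% CO2. AlamarBlue was then added for 24 h; decreased resorufin fluorescence (Ex 525/Em 598 nm) indicated loss of viability.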

[2] = qHTS assay to identify small molecule inhibitors of chordoma cells - UCH-1 (AID 1259355); further: nearly all actives have a fitted effect of over 55% in size
Outline: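 Screening used approved and investigational drugs in 15-point titration against 800 seeded cells per well. A fixed combination of auranofin with camptothecin, doxorubicin, rubitecan and topotecan followed compound addition, and growth was scored by CellTiter-Glo after 48hr.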

[3] = qHTS assay to identify small molecule inhibitors of chordoma cells - UCH-2 (AID 1259356); further: series mostly up to about 46 µM
On the % scale 0 is the no-effect control and ±100 the full control effect.

COC(=O)[C@H]1[C@H]2C[C@@H]3c4[nH]c5cc(OC)ccc5c4CCN3C[C@H]2C[C@H](OC)[C@@H]1OC
inactive: max response [1] 15% | Potency [2] | Potency [3]

CCCCCCCCCc1ccc(OCCOCCO)cc1
inactive: max response [1] -0.96% | Potency [2] | Potency [3]

CC(C)(O/N=C(\C(=O)N[C@@H]1C(=O)N2C(C(=O)[O-])=C(C[n+]3ccccc3)CS[C@H]12)c1csc(N)n1)C(=O)O
inactive: max response [1] 20.4% | Potency [2] | Potency [3]

FC(F)(F)COCC(F)(F)F
inactive: max response [1] 3.82% | Potency [2] | Potency [3]

C[S+](C)CCC(N)C(=O)O (stereo not drawn)
inactive: max response [1] 3.96% | Potency [2] | Potency [3]

CC/C(=C(/CC)c1ccc(OP(=O)(O)O)cc1)c1ccc(OP(=O)(O)O)cc1
inactive: max response [1] -1.73% | Potency [2] | Potency [3]

CO[C@@]1(NC(=O)C2SC(=C(C(N)=O)C(=O)O)S2)C(=O)N2C(C(=O)O)=C(CSc3nnnn3C)CS[C@@H]21 (stereo partly drawn)
inactive: max response [1] 10.6% | Potency [2] | Potency [3]

O=C1CCC(=O)N1CO
inactive: max response [1] -5.34% | Potency [2] | Potency [3]

CC[C@@H](C)[C@H](N)C(=O)O
inactive: max response [1] -5.92% | Potency [2] | Potency [3]

C[C@@H]1O[C@@H](OC[C@H]2O[C@@H](Oc3c(-c4ccc(OCCO)c(OCCO)c4)oc4cc(OCCO)cc(O)c4c3=O)[C@H](O)[C@@H](O)[C@@H]2O)[C@H](O)[C@H](O)[C@H]1O
inactive: max response [1] 6.8% | Potency [2] | Potency [3]

CC(C)(Oc1ccc(C2CCCc3ccccc32)cc1)C(=O)O (stereo not drawn)
inactive: max response [1] -6.04% | Potency [2] | Potency [3]
